Consider five molecules from PubChem BioAssay AID1481 (The Scripps Research Institute Molecular Screening Center, 2009).

Structures are written as SMILES. The whole screen tested about 220,000 compounds, of which about 920 (0.42%) were called active. This excerpt belongs to a sample that is enriched for actives. A number with no mark means an inactive call. Cut-off read from the data, not from the text of the source: active = inhibition above about 15%; inactive = the rest.

For the assay, the target named is Transitional endoplasmic reticulum ATPase (Homo sapiens) (UniProt P55072). Description: p97 ATP hydrolysis blockers – biochemical, primary screen (AID 1481).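 Note: 0% = DMSO vehicle and 100% = wells lacking enzyme.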 The following applies: recombinant p97 ATPase, Kinase-Glo ATP luminescence, 3 h; at 8 µM; hits give high values.
Sequence of Transitional endoplasmic reticulum ATPase (Homo sapiens) (P55072 whole entry, looked up): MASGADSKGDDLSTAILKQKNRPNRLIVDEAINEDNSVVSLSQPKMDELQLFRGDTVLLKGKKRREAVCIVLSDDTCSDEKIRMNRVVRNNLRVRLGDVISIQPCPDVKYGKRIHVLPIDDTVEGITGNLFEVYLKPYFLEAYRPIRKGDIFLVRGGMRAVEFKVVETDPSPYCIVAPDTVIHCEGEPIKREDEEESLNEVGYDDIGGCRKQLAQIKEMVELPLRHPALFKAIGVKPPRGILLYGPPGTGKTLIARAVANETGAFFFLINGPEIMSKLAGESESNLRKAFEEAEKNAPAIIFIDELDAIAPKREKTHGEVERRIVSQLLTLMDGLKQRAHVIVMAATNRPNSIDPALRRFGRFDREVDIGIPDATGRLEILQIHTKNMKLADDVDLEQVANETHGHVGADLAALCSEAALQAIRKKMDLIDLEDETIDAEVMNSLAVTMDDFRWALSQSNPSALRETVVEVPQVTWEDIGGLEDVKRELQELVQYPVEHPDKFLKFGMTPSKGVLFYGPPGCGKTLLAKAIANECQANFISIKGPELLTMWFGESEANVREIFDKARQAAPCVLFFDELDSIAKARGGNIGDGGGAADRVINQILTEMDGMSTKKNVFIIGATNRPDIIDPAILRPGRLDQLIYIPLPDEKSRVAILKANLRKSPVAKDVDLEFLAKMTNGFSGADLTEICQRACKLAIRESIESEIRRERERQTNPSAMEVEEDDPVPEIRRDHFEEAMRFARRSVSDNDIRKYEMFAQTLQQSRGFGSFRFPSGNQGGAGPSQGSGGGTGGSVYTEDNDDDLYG
For `O=c1[nH]c(CN2CC=C(c3ccccc3)CC2)nc2scc(-c3cccs3)c12`, the inhibition was 15.1% (active).

In the case of `CC(=O)Nc1ccccc1C(=O)OCC(=O)c1cccc2ccccc12`, the inhibition is -0.08%.

As for `O=c1c2ccccc2nc(-c2ccccc2)n1-c1ccccn1`, the inhibition is 3.57%.

For the molecule `N=c1ccccn1Cc1ccccc1`, the inhibition is 10.5%.

On to `CNC(=O)Nc1ccc(C(O)(C(=O)OC)C(F)(F)F)cc1` (stereo not given), for which the inhibition was -1.08%.

One may read the inhibition as the drop in the measured response relative to a control, in per cent.
